± gives the standard deviation.
What was measured:
Settings in all cases: modulator concentration 10 µM
[1] = system: RAW-Dual (murine macrophage reporter line); assay: NF-kB reporter (SEAP) activity fold change vs agonist alone; higher = enhanced NF-kB activity
Method in brief: (§1)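 RAW-Dual murine macrophage reporter cells were seeded at 50 000 per well in 384-well plates and pre-incubated 1 hour at 37 °C with compound pin-transferred to 10 μM final. After 1 hour, a PRR agonist was added and cells incubated overnight. Supernatant NF-κB (SEAP, QUANTI-Blue, 620 nm absorbance) and IRF (Lucia luciferase, QUANTI-Luc, luminescence) signals were divided by the mean agonist-only control on the same plate to give fold change. Two replicate plates were averaged, with errors by propagation.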

[2] = system: RAW-Dual (murine macrophage reporter line); assay: IRF reporter (Lucia luciferase) activity fold change vs agonist alone; higher = enhanced IRF activity
Method in brief: as §1

[3] = system: RAW-Dual (murine macrophage reporter line); assay: viability score (confluency relative to resting cells, overnight) (fraction); higher = more viable, active = viable (0.7 or more)
Method in brief: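 In 384-well plates, RAW-Dual macrophages received compound at a final 10 μM overnight. Two confluency masks were then made with IncuCyte software from IncuCyte images of all imaged wells. The viability score is defined as confluency relative to resting cells. Passing the cutoff required both masks to lie above 70% of resting cells.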

[4] = agonist: CpG ODN 1826 0.5 ug/mL

SMILES | NF-kB reporter [1, 4] | NF-kB reporter ([1]; agonist: LPS 0.1 ug/mL) | NF-kB reporter ([1]; agonist: MPLA […]) | IRF reporter ([2]; agonist: 3'3'-cGAMP 10 ug/mL) | IRF reporter ([2]; agonist: LPS 0.1 ug/mL) | IRF reporter ([2]; agonist: MPLA […]) | viability score [3]
Cc1ccc(CSCCNC(=O)CN(c2cccc(C)c2)S(C)(=O)=O)cc1 | 0.951 ± 0.09 | 1.01 ± 0.056 | 0.99 ± 0.061 | 0.998 ± 0.025 | 1.44 ± 0.2 | 1.15 ± 0.2 | 1 (active)
COc1cccc(CCNC(=O)CC2CSc3nc4c(c(=O)n32)CCCC4)c1 (centres undefined) | 1.22 ± 0.069 | 1.07 ± 0.083 | 1.05 ± 0.096 | 0.886 ± 0.034 | 1.06 ± 0.052 | 1.13 ± 0.11 | 0.996 (active)
COC(=O)c1cccc(-c2ccc(C=NN3C(=O)C4C5C=CC(CC5)C4C3=O)o2)c1 (centres undefined) | 1.04 ± 0.1 | 1.14 ± 0.082 | 0.815 ± 0.055 | 0.867 ± 0.025 | 1.55 ± 0.22 | 1.36 ± 0.14 | 1 (active)
CC1=CCC(C2Nc3ccccc3-c3nnc(SCc4ccc(C)cc4)nc3O2)CC1 (centres undefined) | 1.05 ± 0.13 | 1 ± 0.057 | 0.881 ± 0.053 | 0.978 ± 0.053 | 1.5 ± 0.1 | 1.22 ± 0.15 | 1.01 (active)
C#Cc1cccc(Nc2ncnc3cc4c(cc23)OCCOCCOCCO4)c1 | 0.937 ± 0.043 | 1 ± 0.11 | 1.11 ± 0.093 | 1.02 ± 0.05 | 1.2 ± 0.17 | 1.39 ± 0.36 | 1.02 (active)
CNCCc1ccccn1.Cl.Cl | 1.19 ± 0.36 | 0.956 ± 0.18 | 0.964 ± 0.08 | 0.946 ± 0.05 | 1.01 ± 0.31 | 1 ± 0.13 | 0.997 (active)
c1ccc(Nc2nc(Nc3ccccc3)nc(N3CCCCC3)n2)cc1 | 0.605 ± 0.04 | 1.01 ± 0.062 | 0.977 ± 0.064 | 1.05 ± 0.053 | 1.53 ± 0.15 | 1.22 ± 0.2 | 0.995 (active)
Cc1ccc(-c2nc(O)nc3ccccc23)cc1 | 1.28 ± 0.37 | 1.11 ± 0.086 | 1.07 ± 0.086 | 0.786 ± 0.054 | 0.967 ± 0.14 | 0.966 ± 0.11 | 0.931 (active)
COCC(C)(CNS(=O)(=O)c1ccccc1Br)OC (centres undefined) | 0.978 ± 0.091 | 1.13 ± 0.091 | 0.933 ± 0.1 | 0.982 ± 0.049 | 1.07 ± 0.11 | 1.06 ± 0.18 | 0.993 (active)
O=C(Nc1ccc(NS(=O)(=O)c2ccccc2)cc1)c1ccco1 | 1.12 ± 0.14 | 0.922 ± 0.13 | 0.998 ± 0.035 | 0.879 ± 0.14 | 0.818 ± 0.035 | 0.823 ± 0.095 | 1 (active)
CC(C)c1nc(CN(C)C(=O)N[C@H](C(=O)N[C@@H](Cc2ccccc2)C[C@H](O)[C@H](Cc2ccccc2)NC(=O)OCc2cncs2)C(C)C)cs1 | 0.57 ± 0.047 | 0.468 ± 0.036 | 0.8 ± 0.053 | 1.04 ± 0.14 | 0.993 ± 0.049 | 0.92 ± 0.096 | 1 (active)
Clc1cccc(C=Cc2nn3c(Cc4ccccc4)nnc3s2)c1 | 0.885 ± 0.04 | 0.927 ± 0.092 | 1.12 ± 0.06 | 0.86 ± 0.039 | 1.35 ± 0.24 | 1.44 ± 0.43 | 0.987 (active)
NC1CONC1=O (centres undefined) | 1.25 ± 0.3 | 1.09 ± 0.11 | 1 ± 0.082 | 0.937 ± 0.033 | 1.2 ± 0.17 | 1.11 ± 0.12 | 0.991 (active)
COC(=O)C1=CN(C2CC2)C=C(C(=O)OC)C1c1ccccc1OC | 0.917 ± 0.074 | 1.05 ± 0.058 | 0.97 ± 0.061 | 0.934 ± 0.074 | 1.22 ± 0.17 | 1 ± 0.097 | 1.01 (active)
COc1ccc(Cn2c(SC)nc3c(c2=O)C2(CCCCC2)Cc2ccccc2-3)cc1 | 1.43 ± 0.45 | 0.856 ± 0.076 | 1.15 ± 0.2 | 0.791 ± 0.099 | 0.995 ± 0.076 | 1.33 ± 0.25 | 0.989 (active)
CCOc1nccn2c(CNC(=O)c3cccnc3)nnc12 | 0.929 ± 0.098 | 1.05 ± 0.084 | 1.11 ± 0.15 | 1.03 ± 0.064 | 1.02 ± 0.19 | 1 ± 0.4 | 0.988 (active)
Cc1ccc(-n2ncnc2-c2ccccc2C)cc1Cl | 0.759 ± 0.064 | 0.787 ± 0.044 | 1.14 ± 0.11 | 0.777 ± 0.052 | 1.48 ± 0.12 | 1.65 ± 0.21 | 0.996 (active)
COCCCC/C(=N\OCCN)c1ccc(C(F)(F)F)cc1.O=C(O)/C=C\C(=O)O | 0.903 ± 0.072 | 0.902 ± 0.042 | 1.23 ± 0.15 | 0.829 ± 0.04 | 1.42 ± 0.083 | 1.67 ± 0.14 | 0.985 (active)
Cc1nonc1OC(C)CNc1ccc([N+](=O)[O-])cc1 (centres undefined) | 0.989 ± 0.078 | 1.01 ± 0.083 | 1.14 ± 0.089 | 0.84 ± 0.11 | 0.995 ± 0.1 | 0.843 ± 0.15 | 0.998 (active)
CN1CCN(CCCN2c3ccccc3Sc3ccc(Cl)cc32)CC1.O=C(O)/C=C\C(=O)O.O=C(O)/C=C\C(=O)O | 1.01 ± 0.049 | 1.14 ± 0.098 | 2.15 ± 0.15 | 0.14 ± 0.012 | 0.479 ± 0.12 | 0.435 ± 0.13 | 0.86 (active)
Cc1ccc(-c2cc(C(F)(F)F)nn2-c2ccc(S(N)(=O)=O)cc2)cc1 | 0.337 ± 0.026 | 0.481 ± 0.03 | 0.59 ± 0.078 | 1.1 ± 0.091 | 0.848 ± 0.052 | 0.984 ± 0.087 | 0.183 (inactive)
O=S(=O)(c1cccc2ccccc12)n1nnc2ccccc21 | 1.01 ± 0.092 | 1.03 ± 0.068 | 1.05 ± 0.08 | 1.09 ± 0.29 | 1.04 ± 0.065 | 0.995 ± 0.067 | 1 (active)
Oc1ccc2ccccc2c1SSc1c(O)ccc2ccccc12 | 0.639 ± 0.15 | 0.993 ± 0.14 | 1.18 ± 0.15 | 0.09 ± 0.0053 | 0.919 ± 0.1 | 0.908 ± 0.096 | 0.963 (active)
Nc1ccccc1S(N)(=O)=O [Prestw-913] | 0.95 ± 0.19 | 1.07 ± 0.13 | 1.04 ± 0.092 | 0.943 ± 0.062 | 0.991 ± 0.23 | 1.1 ± 0.2 | 0.995 (active)
CN1CCN(C2=C(Cl)C(=O)N(c3cccc(Cl)c3)C2=O)CC1 | 1.09 ± 0.079 | 0.914 ± 0.099 | 1.01 ± 0.03 | 0.465 ± 0.022 | 0.972 ± 0.053 | 0.974 ± 0.096 | 0.993 (active)
O=C(c1cc2ccccc2o1)N1CC(N2C(=O)CNC2=O)C1 | 1.17 ± 0.28 | 1.04 ± 0.081 | 1.06 ± 0.077 | 0.933 ± 0.038 | 1.12 ± 0.15 | 1.33 ± 0.13 | 0.989 (active)
O=C1C(=Cc2ccccc2)SC(=S)N1CO | 0.546 ± 0.053 | 0.757 ± 0.058 | 0.725 ± 0.08 | 0.741 ± 0.073 | 1.03 ± 0.16 | 1.15 ± 0.32 | 0.968 (active)
